Bioassay records from PubChem BioAssay.
Hits are enriched below; roughly 7.9% of the tested compounds scored in any of these assays.
M1 ag: M1 muscarinic receptor agonists, primary screen, CHO-M1 cells, Fluo-4 calcium, agonist mode; Muscarinic acetylcholine receptor M1; Fluo-4 calcium fluorescence; hits give high values; B-score at 10 µM; 64,000 compounds, 3% hits; AID 626, 2007;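 active = fluorescence rise, raw or as B-score row- and column-corrected plate score, outside the 99.7% band of its plate's samples, either direction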
Cav32 inh: Cav3.2 calcium influx blockers – cell-based, Fluo-4 calcium fluorescence, FDSS, MLSMR library, primary screen; Cav3.2-expressing cells; hits give low values; B-score at 10 µM; Voltage-dependent T-type calcium channel subunit alpha-1H (Homo sapiens), O95180; 100,000 compounds, 4% hits;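 active = single-dose well whose peak fluorescence ratio is a statistical outlier from its plate by either plate-standardised score or position-corrected B-score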
Her2 expr inh: inhibitors of Her2 protein expression, primary screen, SKBR-3 cells, AlphaScreen, 66K library; AID 645, 2007; HER2 level % of control, % at 10 µM; 65,000 compounds, 0.69% hits; SKBR-3 HER2 protein level, 18-24 h; hits give low values;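 active = HER2 level under 5% of the carrier-only control; inconclusive = no clear call, values can overlap the other calls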;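 also: 100% = DMSO carrier and 0% = 500 nM PU-H71 HSP90 inhibitor; lower value means stronger loss of Her2 protein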
PLAP act: PLAP enzyme activators, biochemical, luminescence, HTS; purified PLAP enzyme, luminescent substrate read-out; hits give high values; activation fold at 20 µM; 96,000 compounds, 1.2% hits; in the data active = activation fold above about 2
M1 antag: antagonists of rat M1 muscarinic receptor | B-score at 10 µM | Muscarinic acetylcholine receptor M1 (Rattus norvegicus), P08482 | AID 628, 2007 | CHO-M1 cells, Fluo-4 calcium, ACh EC80 antagonist mode; hits give low values | 64,000 compounds, 3.4% hits;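 active = calcium fluorescence response, raw or row-and-column corrected B-score, differing from the plate sample mean either way at a set confidence level, mostly lower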
M1 ag confirm: rat M1 muscarinic receptor agonists, confirmation, CHO-M1 cells, Fluo-4 calcium, duplicate retest; fluorescence change (max-min) at 10 µM; 1,700 compounds, 19% hits; Fluo-4 calcium fluorescence, agonist mode; actives lie on both sides; shares compounds with M1 ag;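 active = fluorescence change differs from the solvent-only DMSO control mean at a set confidence level in both duplicate runs; inconclusive = differs from solvent-only control mean in just one of two runs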;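 also: an EC20 dose of acetylcholine follows compound addition during the same imaging run; raw fluorescence intensity difference in instrument units with no normalization to controls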
M4 agonist ctr: agonist activity at rat M4 receptor, confirmation, counter-screen for M1 allosteric modulator project, cell-based, agonist mode. shares compounds with M1 ag. CHO M4/Gqi5 cells, Fluo-4 calcium fluorescence; actives lie on both sides. fluorescence change (max-min) at 10 µM. 1,700 compounds, 9% hits. AID 1741, 2009;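 active = fluorescence change differing from the plate's solvent-only control wells at 99.7% confidence in both duplicates, whether higher or lower; inconclusive = differs from solvent controls in only one of two duplicates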
Active calls of the source: *.

How did COc1ccc(C2=NOC(c3nnc(-c4ccccc4)o3)C2)cc1 (centres undefined) do in these assays?
Cav32 inh: -0.13

How did CN(C)c1ccc(N/C=C/C(=O)c2ccccc2)cc1 do in these assays?
M1 ag: 2.5*; Cav32 inh: -2.7; Her2 expr inh: 73; PLAP act: 1; M1 antag: -0.065; M1 ag confirm: inconclusive; M4 agonist ctr: -8.6

What do the screens show for `Cn1c(C(=O)NC2CCCCCC2)cc2c(=O)n(C)c3ccccc3c21`?
M1 ag: 3.8*; Cav32 inh: -1.1; Her2 expr inh: 55; PLAP act: 1.6; M1 antag: -0.95; M1 ag confirm: inconclusive; M4 agonist ctr: inconclusive

What do the screens show for `COc1ccc(Cc2nnc(SCC(=O)Nc3nc(C)cs3)o2)cc1`?
M1 ag: -0.47; Cav32 inh: -0.42; Her2 expr inh: 80; PLAP act: 1.2; M1 antag: 1

How did COc1ccc(C(=O)Nc2ccccc2C(=O)NCc2ccco2)cc1OC do in these assays?
M1 ag: 6.6*; Cav32 inh: -0.098; Her2 expr inh: 96; PLAP act: 1.1; M1 antag: -0.87; M1 ag confirm: -2.9; M4 agonist ctr: -25

Results for O=c1[nH]c(N2CCCCC2)nc2c1CCCC2 ?
M1 ag: -0.008; Her2 expr inh: 105; PLAP act: 0.9; M1 antag: -1

Results for CCOc1cc(NC(=S)Nc2ccccc2OC)c(OCC)cc1NC(=O)c1ccccc1C ?
Cav32 inh: -3.5; PLAP act: 1.1

What do the screens show for `CCn1nc(-c2ccccc2)c2nc3ccccc3nc21`?
M1 ag: 24*; Her2 expr inh: 68; PLAP act: 1.4; M1 antag: -0.93; M1 ag confirm: 24; M4 agonist ctr: 11

How did CCOC(=O)c1cc2c(=O)n3ccccc3nc2n(Cc2ccco2)c1=NC(=O)c1cccnc1 do in these assays?
M1 ag: 6.2*; Cav32 inh: 0.22; Her2 expr inh: 103; PLAP act: 1.3; M1 antag: -1; M1 ag confirm: 146*; M4 agonist ctr: 7.7

How did C=CCn1c(Cc2csc(N)n2)nnc1SCC(=O)Nc1ccccc1C(F)(F)F do in these assays?
Cav32 inh: 0.35; PLAP act: 0.8

Results for Cc1nn2c(=O)nc3sc4c(c3c2[nH]c1=O)CCCC4 ?
M1 ag: 0; Cav32 inh: 0.14; Her2 expr inh: 102; M1 antag: 0

Results for Cn1nnc2cc(C(=O)N3CCC(c4ccccc4)C3)ccc21 (centres undefined) ?
M1 ag: 0.035; Cav32 inh: 0.25; Her2 expr inh: 99; PLAP act: 1.1; M1 antag: 0.25

Results for CC(C)OC(=O)c1c2nc3ccccc3nc2n2c1[nH]c(=O)c1ccccc12 ?
M1 ag: 7.9*; Her2 expr inh: 79; PLAP act: 1.5; M1 antag: 0.4; M1 ag confirm: 73*; M4 agonist ctr: 113

Results for CCc1ccc(-c2nc(CSCC(=O)N3CCN(c4ncccn4)CC3)c(C)o2)cc1 ?
M1 ag: 8.2*; Her2 expr inh: 80; PLAP act: 1.7; M1 antag: -0.46; M1 ag confirm: -15; M4 agonist ctr: inconclusive

Results for Clc1ccc(CCNc2ncnc3nc[nH]c23)cc1 ?
M1 ag: 15*; Cav32 inh: -0.00083; Her2 expr inh: 91; PLAP act: 1.6; M1 antag: -2.6*; M1 ag confirm: inconclusive; M4 agonist ctr: inconclusive

Results for O=C1CC(c2ccc(F)cc2)Sc2ccccc2N1 (centres undefined) ?
M1 ag: 0; Cav32 inh: 0.022; Her2 expr inh: 111; M1 antag: 0.022

Results for CC(C)CC(CO)N1CCN(C(=O)c2cccc(Cl)c2)CCC1=O (centres undefined) ?
Cav32 inh: -0.13

Results for CCOC(=O)c1cc2c(=O)n3ccccc3nc2n(CCOC)c1=NC(=O)C(C)(C)C ?
Cav32 inh: -0.1; Her2 expr inh: 49; PLAP act: 1.3

Results for NC(=O)CSc1nc2scc(-c3ccco3)c2c(=O)n1-c1ccccc1 ?
M1 ag: 4.3*; Cav32 inh: 0.45; Her2 expr inh: 94; PLAP act: 1.2; M1 antag: -1.4; M1 ag confirm: inconclusive; M4 agonist ctr: -55

How did O=C(Nc1ccccc1C(=O)O)c1ccc(Br)o1 do in these assays?
PLAP act: 1

How did O=C(NNC1=C(C(=O)C(F)(F)F)CCC1)c1cccc(O)c1 do in these assays?
Cav32 inh: -0.65

What do the screens show for `CCC(=O)Nc1nc(=S)ss1`?
Cav32 inh: -0.4; PLAP act: 1.4

How did CCOc1ccc2c(c1)C(c1ccc(C)cc1)=NNC(c1ccc(OC)cc1)=N2 do in these assays?
Cav32 inh: -1.2; PLAP act: 1.5

What do the screens show for `CC(C)c1nnc(NC(=O)CCC(=O)N2CCN(C3CCCCC3)CC2)s1`?
M1 ag: 3.1*; Cav32 inh: 0.98; Her2 expr inh: 93; PLAP act: 1.6; M1 antag: -0.027; M1 ag confirm: inconclusive; M4 agonist ctr: -8.6

How did Cc1ccc(CS(=O)(=O)CCC(=O)NCc2cccs2)cc1 do in these assays?
M1 ag: 4*; Cav32 inh: 0.81; Her2 expr inh: 75; PLAP act: 1; M1 antag: 0.56; M1 ag confirm: -21; M4 agonist ctr: -39

Results for COc1ccc(OC)c(NC(=O)Cc2coc3cc(C)cc(C)c23)c1 ?
Cav32 inh: -1.4; PLAP act: 1
